CF NFkB inh = inhibitors of cystic fibrosis induced NF-kB; KKLEB NF-kB-GFP reporter, PAF-induced, GFP fluorescence overnight; inhibition, % at 5 µM; hit rate 0.86% among 360,000; AID 588850;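 active = at least 50% inhibition at 5 µM, scaled per plate between neutral and stimulator controls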;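 also: PAF is a Pseudomonas aeruginosa culture filtrate used as stimulus; plate controls were PAF-stimulated DMSO wells for no effect and unstimulated DMSO wells for full effect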
HIF-2a block = blocks HIF-2a reporter activity; 786-0 RCC cells HIF-2a reporter, luciferase luminescence, overnight; hit rate 0.72% among 360,000; inhibition, % at 18.8 µM; AID 624352;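 active = inhibition of the luminescence signal of 40% or more relative to plate controls, in a single-dose primary screen at 18.75 µM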
Peg3 prom inh = reduces Peg3 promoter-driven luciferase expression in HeLa | HeLa PEG-Prom luciferase reporter, luminescence, overnight | inhibition, % at 20 µM | hit rate 1.7% among 360,000 | AID 588405;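 active = inhibition of at least 50% at 20 µM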
KKLEB tox = reduces viability of KKLEB cystic fibrosis airway cells | KKLEB CF airway cells viability, ATPlite luminescence, overnight; active compounds read low; cells stimulated with P. aeruginosa culture filtrate | activity change (cytotoxicity), % at 5 µM | hit rate 0.36% among 360,000;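 active = corrected activity change at or below -50% at 5 µM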
PPC-1+TRAIL kill = PPC-1 cancer cell killing with TRAIL present. hit rate 0.41% among 220,000. PPC-1 cells + TRAIL, ATPLite viability luminescence. cell killing (% activity), % at 4 µM or 5 µM;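 active = cell killing above 50% in the first pass at 4 µM, then a duplicate retest at 5 µM averaging 50% or more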;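 also: plate controls were cells with TRAIL plus DMSO for no effect and medium-only wells lacking cells for full effect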
C8 TRAIL sens = caspase-8 TRAIL sensitization; NB7+C8 cells + TRAIL, ATPlite viability luminescence; inhibition (viability loss, TRAIL sensitization), % at 10 µM; hit rate 1% among 360,000; AID 624354;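 active = compounds causing at least 50% loss of cell viability in the single-dose screen, relative to plate controls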
The depositor's hits bear a star; . = not tested or not shown. Only some compounds are listed: those with a hit (about 3.1% of all), similar ones and a draw of the others.

SMILES	CF NFkB inh	HIF-2a block	Peg3 prom inh	KKLEB tox	PPC-1+TRAIL kill	C8 TRAIL sens
O=C(Nc1nc2ccccc2[nH]1)c1ccccc1O	-10	-223	-249	-7	.	49*
O=C(Nc1ccccc1O)c1ccc(NC(=O)C2CC2)cc1	-27	-422	-319	1	.	14
CC1CCCCC12NC(=O)N(CC(=O)c1ccc(Cl)s1)C2=O (stereo not drawn)	-45	5	14	14	.	-15
Cc1ccc(NS(=O)(=O)c2ccc(-c3coc(C)n3)cc2)c(Cl)c1	-5	3	20	8	.	-7
CCN1/C(=C/C=C/c2sc3ccccc3[n+]2CC)Sc2ccccc21	32	-33	78*	-17	.	71*
CCOC(=O)c1c(NC(=O)CSc2nc3ccccc3[nH]2)sc2c1CC(C)(C)NC2(C)C	-6	13	29	-20	.	30
C[C@H]1CN([C@@H](C)CO)C(=O)c2cc(Br)cnc2O[C@@H]1CN(C)C(=O)C1CCC1	8	7	-4	3	.	8
COc1cc(CNC(C)C23CC4CC(CC(C4)C2)C3)ccc1OCC(=O)NC(C)(C)C (stereo not drawn)	10	25	72*	-8	.	5
NC(=O)CSc1nc(-c2ccccc2)nc2ccccc12	-41	-3	7	-4	.	-2
Cc1cc(Br)c(NC(=O)CN2C(=O)NC3(CCOc4ccccc43)C2=O)c(Br)c1 (stereo not drawn)	2	9	2	-13	.	-19
COc1ccc(CCNCC(O)Cn2c3ccccc3c3ccccc32)cc1OC (stereo not drawn)	36	9	111*	-39	22	-1
CC(C)CN1C(=O)NC2(CCCc3ccccc32)C1=O (stereo not drawn)	-6	-6	-2	3	.	-6
Cc1ccc(NC(=O)CSc2nc3ccccc3c(=O)n2Cc2cccs2)cc1	48	-32	-3	-52*	6	-10
CCOc1ccc(S(=O)(=O)NCCC(=O)OCC(=O)NC(=O)c2cccn2C)cc1	18	12	3	-2	.	1
COc1cccc2cc(-c3nc4ccccc4[nH]3)c(=O)oc12	-12	-206	-225	-10	.	54*
COc1ccc2[nH]c(=O)c(CN(Cc3cccs3)S(=O)(=O)c3cccc4nsnc34)cc2c1	98*	-25	66*	-53*	6	23
O=C(Nc1ccc(Cl)c(Cl)c1)Nc1nnc(CSc2ccccc2)s1	73*	5	42	-56*	30	43
N#CCCN(C(=O)COC(=O)CCN=C1NS(=O)(=O)c2ccccc21)c1ccc(F)cc1	-14	7	-3	12	.	-5
NC(COCc1ccccc1)c1csc(Nc2ccc(C(F)(F)F)cn2)n1 (stereo not drawn)	-5	9	102*	7	.	4
CCOc1ccc(NC2=CC(=O)C(=O)c3ccccc32)cc1	80*	-106	-54	-13	.	74*
O=[N+]([O-])c1ccccc1S(=O)(=O)Nc1ccn(Cc2c(F)cccc2Cl)n1	-2	0	8	12	.	18
CCC(C)c1ccc2oc(-c3ccc(NC(=O)Cn4cnc5c(=O)n(C)c(=O)n(C)c54)cc3)nc2c1 (stereo not drawn)	1	-149	-192	0	15	80*
OCCN(CCO)CC(O)COc1ccc(C23CC4CC(CC(C4)C2)C3)cc1 (stereo not drawn)	20	89*	24	-10	18	8
CC(Cn1cncn1)C(=O)N1CCN(S(=O)(=O)c2ccc(Cl)cc2)CC1 (stereo not drawn)	7	1	7	0	.	-11
CCCOc1ccc(CSc2nc3ccccc3[nH]2)cc1	-6	-263	-229	-14	27	53*
SMILES	CF NFkB inh	HIF-2a block	Peg3 prom inh	KKLEB tox	PPC-1+TRAIL kill	C8 TRAIL sens
O=C(Nc1nnc(-c2ccc(Br)cc2)o1)c1ccco1	6	-118	-115	-12	.	54*
O=C1C(C=Nc2ccccc2)=C(O)c2ccccc21	-22	-238	-192	-12	29	50*
CC(C)c1ccc(O)c(NC(=S)NC(=O)c2ccc3c(c2)OCO3)c1	22	-211	-266	-18	.	28
Cc1ccc2nc(-c3ccc(NC(=O)CCN4C(=O)c5ccccc5C4=O)cc3)sc2c1	-5	-187	-90	-28	32	83*
O=C(N/N=C/c1sc(N2CCOCC2)nc1-c1ccccc1)c1ccccc1Cl	21	4	-2	2	8	-6
CN(C)CCNc1ccc(CO)c2sc3ccc(O)cc3c(=O)c12	-189	50*	100*	8	.	32
NC(=O)CC(NC(=O)Cc1ccc(Br)cc1)c1ccc(N2CCC(Br)CC2)c([N+](=O)[O-])c1 (stereo not drawn)	-28	-8	27	-15	4	-7
Cn1cnnc1Sc1nc([N+](=O)[O-])nn1C	0	7	9	0	13	4
Cc1cc(C(=O)CCl)c(C)n1CCc1ccc(F)cc1	18	-5	56*	-10	-3	2
CCC(=O)Nc1ccc(SC#N)cc1C	-11	25	7	-1	5	-7
Cc1ccccc1NC1=C/C(=N\S(=O)(=O)c2ccc(C(=O)O)cc2)c2ccccc2C1=O	100*	56*	101*	-56*	.	34
O=C1CC(Sc2nnnn2C2CCCCC2)C(=O)N1c1ccccc1 (stereo not drawn)	-6	15	85*	-4	7	5
NC(=O)CC(NC(=O)c1ccccc1)c1ccc(NCc2ccc(F)c(F)c2)c([N+](=O)[O-])c1 (stereo not drawn)	17	19	13	4	.	17
CCOC(=O)C1=CCN(S(=O)(=O)c2ccc(F)cc2)C1c1ccc(F)cc1 (stereo not drawn)	.	4	.	.	.	6
Oc1ccc(C[C@@H]2CNCCN2CC2CCCCC2)cc1	8	-8	-30	11	.	-4
COc1ccc2c(CC(=O)Nc3nc(C)cs3)coc2c1	6	-62	-73	-13	23	12
CCC(C)Sc1cc(-c2nc3ccccn3c2NC2CCCCC2)ccc1OC (stereo not drawn)	28	-81	95*	-10	.	43
Cc1nc(C(F)(F)F)ccc1C(=O)N1CCC1(C)C(=O)NS(C)(=O)=O (stereo not drawn)	-8	10	-8	16	.	-11
CN(CCOc1ccc(Cl)cc1)C(=O)c1cccc(S(=O)(=O)N2CCN(c3ccccc3)CC2)c1	13	20	16	-1	.	27

Screening results deposited in PubChem BioAssay by Sanford-Burnham Center for Chemical Genomics.
